# Laboratory results: PubChem BioAssay (Tox21)
# “And” between values parts separate entries of the source, which are not always exact repeats. Equal entries are not always repeated. Results filed as inconclusive are left out. Entries that show only a call come without a potency. More than one record can exist for a structure, and the calls need not agree. The source made the active and inactive calls. The call rests on the fitted dose curve; in most records, active means well fitted curve in the direction sought with a large enough effect in the repeat runs; inconclusive means weak or mixed curves; inactive means no such curve, though single readings can be large; an effect the other way counts as inactive or inconclusive.
# Key:
# [1] = A CellTox Green Cytotoxicity Assay to monitor cytotoxicity in HEK293 cells - 40 hour (AID 1224871); further: nearly all actives have a fitted effect of over 45% in size; further: potency means the concentration at half of the fitted maximal effect
# In short: (§1)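 Fluorescence intensity, read at 0, 8, 16, 24, 32 and 40 h of compound treatment, reflected dye binding to DNA of dead HEK293 cells; compounds (23 nL, DMSO) were added 5 h after plating cells with reagent.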
# [2] = qHTS RealTime-Glo MT Cell Viability Assay in HEK293 cells - 16 hour (AID 1224872); further: nearly all actives have a fitted effect of over 50% in size; further: potency means the concentration at half of the fitted maximal effect
# In short: (§2)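 Reads taken at 0, 8, 16, 24, 32 and 40 h from the same wells. HEK293 cells (600/well) carried RealTime-Glo reagents from seeding, with compound added after a 5 h settle at 37 C.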
# [3] = qHTS RealTime-Glo MT Cell Viability Assay in HepG2 cells - 8 hour (AID 1224873); further: nearly all actives have a fitted effect of over 55% in size; further: potency means the concentration at half of the fitted maximal effect
# In short: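 HepG2 cells (600/well) mixed with RealTime-Glo MT reagent, settled 5 h at 37 C/5% CO2 before compound addition. Nonlytic NanoLuc luminescence from viable-cell prosubstrate reduction read repeatedly during 40 h treatment at 37 C.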
# [4] = qHTS RealTime-Glo MT Cell Viability Assay in HEK293 cells - 40 hour (AID 1224874); details: RealTime-Glo luminescence; max response: stronger effect = lower value; further: nearly all actives have a fitted effect of over 50% in size; further: potency means the concentration at half of the fitted maximal effect
# In short: (§3)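 Viable HEK293 cells reduce a cell-permeant prosubstrate; the product diffuses out and is consumed by NanoLuc in the medium to give light. Compounds went in after a 5 h incubation and plates were read over the treatment course.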
# [5] = A CellTox Green Cytotoxicity Assay to monitor cytotoxicity in HepG2 cells - 16 hour (AID 1224876); further: nearly all actives have a fitted effect of over 45% in size; further: potency means the concentration at half of the fitted maximal effect
# In short: (§4)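 Using 1536-well format, dye-containing HepG2 suspension was seeded, allowed 5 h at 37 C/5% CO2, dosed by pintool with compounds, positive and negative controls, and imaged for fluorescence across 40 h.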
# [6] = qHTS RealTime-Glo MT Cell Viability Assay in HepG2 cells - 32 hour (AID 1224877); further: nearly all actives have a fitted effect of over 55% in size
# In short: (§5)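 HepG2 suspension premixed with RealTime-Glo reagents is plated at 600 cells per well and left 5 h at 37 C/5% CO2. Compounds in DMSO then go in, and bioluminescence reflecting viable cell number is recorded over 40 h.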
# [7] = A CellTox Green Cytotoxicity Assay to monitor cytotoxicity in HepG2 cells - 24 hour (AID 1224878); further: nearly all actives have a fitted effect of over 45% in size; further: potency means the concentration at half of the fitted maximal effect
# In short: as §4
# [8] = A CellTox Green Cytotoxicity Assay to monitor cytotoxicity in HepG2 cells - 40 hour (AID 1224879); further: nearly all actives have a fitted effect of over 40% in size; further: potency means the concentration at half of the fitted maximal effect
# In short: as §4
# [9] = qHTS RealTime-Glo MT Cell Viability Assay in HEK293 cells - 0 hour (AID 1224880); further: top concentration of the series differs between compounds; nearly all actives have a fitted effect of over 45% in size
# In short: as §3
# [10] = A CellTox Green Cytotoxicity Assay to monitor cytotoxicity in HEK293 cells - 32 hour (AID 1224881); further: nearly all actives have a fitted effect of over 40% in size; further: potency means the concentration at half of the fitted maximal effect
# In short: as §1
# [11] = A CellTox Green Cytotoxicity Assay to monitor cytotoxicity in HepG2 cells - 0 hour (AID 1224882); further: nearly all actives have a fitted effect of over 35% in size; further: potency means the concentration at half of the fitted maximal effect
# In short: as §4
# [12] = A CellTox Green Cytotoxicity Assay to monitor cytotoxicity in HepG2 cells - 32 hour (AID 1224883); further: nearly all actives have a fitted effect of over 50% in size; further: potency means the concentration at half of the fitted maximal effect
# In short: as §4
# [13] = A CellTox Green Cytotoxicity Assay to monitor cytotoxicity in HEK293 cells - 8 hour (AID 1224884); further: nearly all actives have a fitted effect of over 35% in size; further: potency means the concentration at half of the fitted maximal effect
# In short: as §1
# [14] = qHTS RealTime-Glo MT Cell Viability Assay in HepG2 cells - 16 hour (AID 1224885); further: nearly all actives have a fitted effect of over 50% in size; further: potency means the concentration at half of the fitted maximal effect
# In short: as §5
# [15] = qHTS RealTime-Glo MT Cell Viability Assay in HEK293 cells - 24 hour (AID 1224886); further: nearly all actives have a fitted effect of over 50% in size; further: potency means the concentration at half of the fitted maximal effect
# In short: as §2
# [16] = qHTS RealTime-Glo MT Cell Viability Assay in HEK293 cells - 8 hour (AID 1224887); further: nearly all actives have a fitted effect of over 50% in size; further: potency means the concentration at half of the fitted maximal effect
# In short: as §3
# [17] = A CellTox Green Cytotoxicity Assay to monitor cytotoxicity in HepG2 cells - 8 hour (AID 1224890); further: nearly all actives have a fitted effect of over 45% in size; further: potency means the concentration at half of the fitted maximal effect
# In short: as §4
# [18] = A CellTox Green Cytotoxicity Assay to monitor cytotoxicity in HEK293 cells - 24 hour (AID 1224875); further: nearly all actives have a fitted effect of over 45% in size; further: potency means the concentration at half of the fitted maximal effect
# In short: as §1
# [19] = A CellTox Green Cytotoxicity Assay to monitor cytotoxicity in HEK293 cells - 16 hour (AID 1224888); further: nearly all actives have a fitted effect of over 35% in size
# In short: as §1
# [20] = qHTS RealTime-Glo MT Cell Viability Assay in HepG2 cells - 0 hour (AID 1224889); further: nearly all actives have a fitted effect of over 50% in size
# In short: as §5
compound,measurement,setting,value
COC(=O)/C=C/c1ccccc1,Potency,[1],inactive and 21.9 µM (active)
same,Potency,[2],inactive
same,Potency,[3],inactive
same,max response,[4],-2.16% (inactive)
same,Potency,[5],inactive
same,Potency,[6],inactive
same,Potency,[7],inactive
same,Potency,[8],inactive
same,Potency,[9],inactive
same,Potency,[10],inactive and 21.9 µM (active)
same,Potency,[11],inactive
same,Potency,[12],inactive
same,Potency,[13],inactive and 34.7 µM (active)
same,Potency,[14],inactive
same,Potency,[15],inactive
same,Potency,[16],inactive
same,Potency,[17],inactive
CC[C@H]1CN2CCc3cc(OC)c(OC)cc3[C@@H]2C[C@@H]1C[C@H]1NCCc2cc(OC)c(OC)cc21,Potency,[1],55.1 µM (active)
same,Potency,[2],24.6 nM (active) and 75.6 nM (active)
same,Potency,[3],inactive
same,Potency,[4],13.9 nM (active) and 42.5 nM (active)
same,Potency,[18],inactive
same,Potency,[5],inactive
same,Potency,[8],49.2 µM (active) and 16.9 µM (active)
same,Potency,[9],inactive
same,Potency,[11],inactive
same,Potency,[12],49.2 µM (active) and 21.3 µM (active)
same,Potency,[13],inactive
same,Potency,[15],17.4 nM (active) and 47.7 nM (active)
same,Potency,[16],874 nM (active) and 3.38 µM (active)
same,Potency,[19],inactive
same,Potency,[17],inactive
Oc1c(Cl)cc(Cl)cc1Sc1cc(Cl)cc(Cl)c1O,Potency,[1],49.1 µM (active) and 43.6 µM (active) and inactive
same,Potency,[2],inactive
same,Potency,[3],inactive
same,Potency,[4],17.4 µM (active) and 22.2 µM (active) and 13.8 µM (active)
same,Potency,[5],44.4 µM (active) and 43.6 µM (active) and inactive
same,Potency,[6],inactive
same,Potency,[9],inactive
same,Potency,[11],inactive and 43.6 µM (active)
same,Potency,[12],44.4 µM (active) and 43.6 µM (active) and inactive
same,Potency,[13],inactive and 43.6 µM (active)
same,Potency,[15],21.9 µM (active)
same,Potency,[16],inactive
same,Potency,[20],inactive
same,Potency,[17],inactive and 43.6 µM (active)
Nc1cc(S(=O)(=O)O)cc2cc(S(=O)(=O)O)cc(O)c12,Potency,[1],inactive
same,Potency,[2],inactive
same,Potency,[3],inactive
same,max response,[4],-12.9% (inactive)
same,Potency,[18],inactive
same,Potency,[5],inactive
same,Potency,[8],inactive
same,Potency,[9],inactive
same,Potency,[11],inactive
same,Potency,[12],inactive
same,Potency,[13],inactive
same,Potency,[15],inactive
same,Potency,[19],inactive
same,Potency,[20],inactive
same,Potency,[17],inactive
Cc1ccc(-c2cc(C(F)(F)F)nn2-c2ccc(S(N)(=O)=O)cc2)cc1,Potency,[1],54.7 µM (active) and 54.9 µM (active) and inactive
same,Potency,[2],38.7 µM (active) and 27.5 µM (active) and inactive
same,Potency,[3],48.8 µM (active) and 49 µM (active) and inactive
same,Potency,[4],21.8 µM (active) and 30.9 µM (active)
same,Potency,[18],inactive
same,Potency,[5],48.8 µM (active) and 43.6 µM (active)
same,Potency,[8],48.8 µM (active) and 49 µM (active)
same,Potency,[9],inactive
same,Potency,[11],inactive
same,Potency,[12],48.8 µM (active) and 49 µM (active)
same,Potency,[13],inactive
same,Potency,[14],48.8 µM (active) and 43.6 µM (active) and inactive
same,Potency,[15],38.7 µM (active) and 30.9 µM (active)
same,Potency,[16],43.5 µM (active) and 30.9 µM (active) and inactive
same,Potency,[19],inactive
same,Potency,[20],inactive
same,Potency,[17],54.9 µM (active)
COC(=O)c1cccc(C(=O)OC)c1,Potency,[1],inactive and 38.9 µM (active)
same,Potency,[2],inactive
same,Potency,[3],inactive
same,max response,[4],2.68% (inactive) and 4.11% (inactive)
same,Potency,[5],inactive and 38.9 µM (active)
same,Potency,[6],inactive
same,Potency,[7],inactive and 38.9 µM (active)
same,Potency,[8],inactive and 24.5 µM (active)
same,Potency,[9],inactive
same,Potency,[10],inactive and 38.9 µM (active)
same,Potency,[11],inactive and 38.9 µM (active)
same,Potency,[12],inactive and 24.5 µM (active)
same,Potency,[13],inactive and 43.6 µM (active)
same,Potency,[14],inactive
same,Potency,[15],inactive
same,Potency,[16],inactive
same,Potency,[20],inactive
same,Potency,[17],inactive and 43.6 µM (active)
CN(C)c1ccc(C(=C2C=CC(=[N+](C)C)C=C2)c2ccccc2)cc1,Potency,[1],17.4 µM (active) and 9.52 µM (active) and 10.7 µM (active)
same,Potency,[2],3.01 µM (active) [middle of 4 runs]
same,Potency,[3],17.4 µM (active) and 21.3 µM (active) and 19 µM (active)
same,Potency,[4],1.34 µM (active) [middle of 4 runs]
same,Potency,[18],19.5 µM (active) [middle of 4 runs]
same,Potency,[5],9.77 µM (active) and 9.52 µM (active) and 7.56 µM (active)
same,Potency,[9],inactive
same,Potency,[10],15.1 µM (active) [middle of 4 runs]
same,Potency,[11],inactive
same,Potency,[13],inactive
same,Potency,[15],2.39 µM (active) [middle of 4 runs]
same,Potency,[16],13.8 µM (active) and 10.7 µM (active) and 13.4 µM (active)
same,Potency,[17],21.9 µM (active) and 8.49 µM (active)
